# Structures can show the parent of a compound that is named as a salt. ± gives the standard deviation of the averaged measurements.
# Legend:
# Test in all cases: growth (OD600 after 10 h); higher = more growth (less inhibition)
# [1] = system: E. coli TESEC Alr+ wild-type control; conditions: compound 0.1 mM; raw OD600 reference: median of DMSO wells 0.241, cell-free background 0.041
# Method: (§1)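 TESEC Mtb Alr E. coli, or the Alr+ wild-type control, in 384-well plates with Prestwick library compounds at 0.1 mM and 1% DMSO, across arabinose induction levels of 1E3 to 1E7 nM. Growth is read as OD600 after 10 h at 37 °C in triplicate biological replicates.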
# E. coli TESEC Mtb Alr [2] = conditions: compound 0.1 mM
# Method: as §1
# E. coli TESEC Mtb Asd = conditions: compound 0.1 mM
# Method: (§2)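 TESEC E. coli strains in which the native enzyme is deleted and replaced by arabinose-inducible Mtb Asd, DapB, CysH or TrpD, each grown in its selective medium. Strains were screened against the Prestwick library at 0.1 mM and 1% DMSO in 384-well format at low and high arabinose induction. Growth is read as OD600 after 10 h in triplicate.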
# E. coli TESEC Mtb Alr [3] = conditions: compound 0.1 mM; remark: listed apart in the source
# Method: (§3)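 TESEC Mtb Alr E. coli (ΔaraC ΔtolC ΔentC Δalr ΔdadX, arabinose-inducible Mtb Alr) or the Alr+ wild-type control strain, grown in defined M9-fructose medium without D-alanine in 96-well plates with Prestwick library compounds at 0.1 mM and 1% DMSO. Low Alr induction is 0.1 µM arabinose and high induction is 10 mM arabinose.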
# E. coli TESEC Mtb DapB = conditions: compound 0.1 mM
# Method: as §2
# [4] = system: E. coli TESEC Alr+ wild-type control; conditions: compound 0.1 mM; raw OD600 reference: median of DMSO wells 0.49, cell-free background 0.052
# Method: as §3
# [5] = arabinose 1000 nM, raw OD600 reference: median of DMSO wells 0.294, cell-free background 0.041
# [6] = arabinose 10000 nM, raw OD600 reference: median of DMSO wells 0.264, cell-free background 0.041
# [7] = arabinose 100000 nM, raw OD600 reference: median of DMSO wells 0.201, cell-free background 0.041
# [8] = arabinose 1000000 nM, raw OD600 reference: median of DMSO wells 0.193, cell-free background 0.041
# [9] = arabinose 10000000 nM, raw OD600 reference: median of DMSO wells 0.146, cell-free background 0.041
# [10] = arabinose induction (level): High, raw OD600 reference: median of DMSO wells 0.331, cell-free background 0.041
# [11] = arabinose induction (level): Low, raw OD600 reference: median of DMSO wells 0.417, cell-free background 0.041
# [12] = arabinose 100 nM, raw OD600 reference: median of DMSO wells 0.413, cell-free background 0.052
# [13] = arabinose 10000000 nM, raw OD600 reference: median of DMSO wells […], cell-free background 0.052
# [14] = arabinose induction (level): High, raw OD600 reference: median of DMSO wells […], cell-free background 0.041
# [15] = arabinose induction (level): Low, raw OD600 reference: median of DMSO wells 0.227, cell-free background 0.041
SMILES,growth [1],growth (E. coli TESEC Mtb Alr [2]; [5]),growth (E. coli TESEC Mtb Alr [2]; [6]),growth (E. coli TESEC Mtb Alr [2]; [7]),growth (E. coli TESEC Mtb Alr [2]; [8]),growth (E. coli TESEC Mtb Alr [2]; [9]),growth (E. coli TESEC Mtb Asd; [10]),growth (E. coli TESEC Mtb Asd; [11]),growth (E. coli TESEC Mtb Alr [3]; [12]),growth (E. coli TESEC Mtb Alr [3]; [13]),growth (E. coli TESEC Mtb DapB; [14]),growth (E. coli TESEC Mtb DapB; [15]),growth [4]
NC(=O)OCCCc1ccccc1 [Phenprobamate],0.219 ± 0.0026,0.274 ± 0.0083,0.258 ± 0.011,0.183 ± 0.018,0.192 ± 0.012,0.138 ± 0.0065,0.31 ± 0.11,0.323 ± 0.063,0.421 ± 0.011,0.352 ± 0.02,,,
N[C@@H]1C[C@H]1c1ccccc1 [Tranylcypromine hydrochloride],0.241 ± 0.013,,,,,,0.354 ± 0.034,0.388 ± 0.012,0.411 ± 0.011,0.371 ± 0.024,0.183 ± 0.0098,0.23 ± 0.012,
CN1CCN(C(=O)OC2c3nccnc3C(=O)N2c2ccc(Cl)cn2)CC1 (stereo unspecified) [Zopiclone],0.222 ± 0.0047,,,,,,0.291 ± 0.062,0.358 ± 0.056,0.417 ± 0.009,0.357 ± 0.01,0.194 ± 0.0097,0.224 ± 0.04,0.454 ± 0.011
COc1cc([C@@H]2c3cc4c(cc3[C@H](O)[C@H]3COC(=O)[C@H]23)OCO4)cc(OC)c1OC [Podophyllotoxin],0.222 ± 0.0075,0.298 ± 0.016,0.271 ± 0.0092,0.168 ± 0.012,0.163 ± 0.0082,0.1495 ± 0.0008,0.443 ± 0.027,0.46 ± 0.053,0.403 ± 0.015,0.298 ± 0.0059,,,
C[C@]12CC[C@H](O)C[C@H]1CC[C@@H]1[C@@H]2C[C@@H](O)[C@]2(C)[C@@H](C3=CC(=O)OC3)CC[C@]12O [Digoxigenin],0.228 ± 0.005,0.299 ± 0.018,0.257 ± 0.0041,0.201 ± 0.016,0.17 ± 0.0032,0.14 ± 0.0016,0.262 ± 0.025,0.458 ± 0.024,0.408 ± 0.02,0.331 ± 0.011,,,
CCC(COC(=O)c1cc(OC)c(OC)c(OC)c1)(c1ccccc1)N(C)C (stereo unspecified) [Trimebutine],0.13 ± 0.0031,,,,,,0.205 ± 0.033,0.245 ± 0.085,0.403 ± 0.0063,0.119 ± 0.0083,0.1665 ± 0.0014,0.191 ± 0.028,0.255 ± 0.018
CN1C[C@H](CNC(=O)OCc2ccccc2)C[C@@H]2c3cccc4c3c(cn4C)C[C@H]21 [Metergoline],0.0409 ± 0.00056,,,,,,0.0522 ± 0.002,0.0487 ± 0.0029,0.278 ± 0.2,0.05077 ± 0.00012,0.048 ± 0.0011,0.0468 ± 0.00083,0.04927 ± 5.8e-05
CN(C)C(=O)Oc1cc(OC(=O)N(C)C)cc(C(O)CNC(C)(C)C)c1 (stereo unspecified) [Bambuterol hydrochloride],0.22 ± 0.0079,0.266 ± 0.04,0.273 ± 0.0062,0.232 ± 0.02,0.193 ± 0.006,0.141 ± 0.0068,0.328 ± 0.026,0.39 ± 0.047,0.405 ± 0.011,0.342 ± 0.015,,,
c1ccc2c(c1)OCC(C1=NCCN1)O2 (stereo unspecified) [Idazoxan hydrochloride],0.23 ± 0.013,,,,,,0.373 ± 0.039,0.379 ± 0.019,0.401 ± 0.014,0.315 ± 0.0098,0.183 ± 0.017,0.228 ± 0.021,
C[N+]12CCC(CC1)C(OC(=O)C(O)(c1ccccc1)c1ccccc1)C2 (stereo unspecified) [Clidinium bromide],0.239 ± 0.0044,,,,,,0.288 ± 0.035,0.453 ± 0.034,0.406 ± 0.015,0.353 ± 0.019,0.169 ± 0.01,0.201 ± 0.0094,
C=C1CC[C@@]2(O)[C@H]3Cc4ccc(O)c5c4[C@@]2(CCN3CC2CC2)[C@H]1O5 [Nalmefene hydrochloride],0.238 ± 0.013,,,,,,0.193 ± 0.041,0.328 ± 0.08,0.425 ± 0.007,0.327 ± 0.022,,,
CC(C)C[C@H]1C(=O)N2CCC[C@H]2[C@]2(O)O[C@](NC(=O)[C@@H]3C=C4c5cccc6[nH]c(Br)c(c56)C[C@H]4N(C)C3)(C(C)C)C(=O)N12 [Bromocryptine mesylate],0.108 ± 0.0027,,,,,,0.208 ± 0.056,0.117 ± 0.047,0.401 ± 0.0088,0.323 ± 0.067,0.236 ± 0.07,0.229 ± 0.018,
CCC1(c2cccc(O)c2)CCCCN(C)C1 (stereo unspecified) [Meptazinol hydrochloride],0.2565 ± 0.0013,,,,,,0.176 ± 0.04,0.41 ± 0.095,0.411 ± 0.014,0.323 ± 0.023,,,0.643 ± 0.03
C[C@@H]1CN([C@H]2CC[C@](C#N)(c3ccc(F)cc3)CC2)CC[C@]1(C(=O)O)c1ccccc1 [Levocabastine hydrochloride],0.215 ± 0.0053,0.274 ± 0.0041,0.271 ± 0.017,0.171 ± 0.011,0.154 ± 0.0044,0.154 ± 0.0047,0.212 ± 0.033,0.384 ± 0.03,0.404 ± 0.017,0.321 ± 0.022,,,
CC(C)(C)NCC(O)c1cc(Cl)c(N)c(Cl)c1 (stereo unspecified) [Clenbuterol hydrochloride],0.226 ± 0.0046,,,,,,0.35 ± 0.0059,0.231 ± 0.031,0.398 ± 0.011,0.355 ± 0.024,0.185 ± 0.011,0.191 ± 0.0053,0.605 ± 0.12
NC(=O)CN1CCCC1=O [Piracetam],0.245 ± 0.0091,,,,,,0.302 ± 0.06,0.325 ± 0.092,0.415 ± 0.011,0.346 ± 0.018,0.202 ± 0.0067,0.208 ± 0.028,0.491 ± 0.12
C=C1C[C@@H]2[C@H](CC[C@]3(C)C(=O)CC[C@@H]23)[C@@]2(C)C=CC(=O)C=C12 [Exemestane],0.113 ± 0.0025,,,,,,0.0993 ± 0.0088,0.147 ± 0.023,0.379 ± 0.039,0.129 ± 0.019,,,
COP(=O)(OC)C(O)C(Cl)(Cl)Cl (stereo unspecified) [Trichlorfon],0.249 ± 0.0088,0.293 ± 0.0065,0.248 ± 0.0076,0.199 ± 0.015,0.181 ± 0.0066,0.146 ± 0.0059,0.348 ± 0.072,0.363 ± 0.079,0.412 ± 0.012,0.257 ± 0.17,,,
Fc1ccc(C(OCCN2CCN(CCCc3ccccc3)CC2)c2ccc(F)cc2)cc1,0.0433 ± 0.0027,,,,,,0.0464 ± 0.00055,0.04613 ± 0.00046,0.235 ± 0.15,0.0503 ± 0.0006,0.0461 ± 0.00026,0.0459 ± 0.00085,
